Among the data in PubChem BioAssay (NCI) are growth inhibition values, retold here.

The nature of experiment [1]: NCI Yeast Anticancer Drug Screen. Data for the rad50 strain (AID 155).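 Further: 0% = growth of vehicle-only cultures of the same strain.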 The following applies: S. cerevisiae rad50 strain growth inhibition; at 50.0 µM; stronger effect = higher value. Summed up:
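Relative growth inhibition (compound vs vehicle) was measured in yeast with a defined repair-gene alteration.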

Experiment [2] in a line: NCI Yeast Anticancer Drug Screen. Data for the mec2-1 strain (AID 157). The settings on record: S. cerevisiae mec2-1 strain, at 50.0 µM, stronger effect = higher value. Summed up: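 Compounds were applied to mec2-1 yeast cells. Their growth was then compared with that of vehicle-treated cultures to give growth inhibition.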
The nature of experiment [3]: NCI Yeast Anticancer Drug Screen. Data for the sgs1 mgt1 strain (AID 161).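 Further: 0% = growth of cultures given vehicle only.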 The settings on record: S. cerevisiae sgs1 mgt1 strain, at 50.0 µM, stronger effect = higher value. The essentials:
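This yeast growth screen uses a strain with defined DNA-repair lesions; compound-treated growth is compared with vehicle-treated growth.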

Experiment [4] can be described thus: NCI Yeast Anticancer Drug Screen. Data for the cln2 rad14 strain (AID 165).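 Further: 0% = growth equal to vehicle treated cultures.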 The following applies: S. cerevisiae cln2 rad14 strain, at 50.0 µM, stronger effect = higher value. The essentials:
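Strain: cln2 rad14 yeast, altered in cell cycle control and DNA damage repair. Read-out: growth inhibition vs vehicle.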

Experiment [5] can be described thus: NCI Yeast Anticancer Drug Screen. Data for the bub3 strain (AID 167). The settings on record: S. cerevisiae bub3 mutant strain, at 50.0 µM, stronger effect = higher value. The essentials: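 Screening used yeast with an engineered genetic alteration affecting cell cycle control. Compound-exposed cultures were compared with vehicle cultures, and reduced growth was taken as inhibition.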

Experiment [6] is described as follows: NCI Yeast Anticancer Drug Screen. Data for the mlh1 rad18 strain (AID 175). The settings on record: S. cerevisiae mlh1 rad18 strain growth inhibition; at 50.0 µM; stronger effect = higher value. Summed up: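 A repair-deficient yeast strain is exposed to test compound, and growth is scored relative to vehicle-treated controls.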

The panel holds about 79,000 compounds, 15% with a hit somewhere; the sample as a whole holds those more often. Unmarked numbers belong to inactive results. Activity calls are given as the source filed them. No stated cut-off is given here; in the data, active means growth inhibition above about 70%; inactive means the rest. Where a SMILES comes first, the peptide text is derived from it. [ ]: non-standard residue; d: D form. The star is where a group is joined. Nle = CCCC[CH](N)C(=O)O; Cbz = O=C(OCc1ccccc1)*; OBn = c1ccc(CO*)cc1

In the case of `Cc1cc2nc3c(C(OC4OC(CO)C(O)C(O)C4O)C(O)CO)nn(-c4ccccc4)c3nc2cc1C` (stereo unspecified), the growth inhibition in experiment [1] is -23%; in experiment [2], -13.8%; in experiment [3], -35.1%; in experiment [4], 0.25%; in experiment [5], -26.9%; in experiment [6] it was 0.75%.
In the case of `O=S1(=O)CCC(Br)c2ccccc2C1` (stereo unspecified), the growth inhibition in experiment [1] was 6.15%; in experiment [2], 21%; in experiment [3] it was -7%; in experiment [4], 14.2%; in experiment [5], 3.85%; in experiment [6], -5.4%.
`COc1cc(C2C3=C(COC3=O)OC(C)(C)Oc3cc4c(cc32)OCO4)cc(OC)c1OC` (stereo unspecified): the growth inhibition in experiment [1] is 4.95%; in experiment [2], -11.8%; in experiment [3], 14.8%; in experiment [4], 52.9%; in experiment [5], -8.8%; in experiment [6], 22%.
In the case of `CCCCC(NC(=O)C1CCCN1C(=O)OCc1ccccc1)C(=O)OCc1ccccc1` (stereo not drawn) (Cbz-Pro-[Nle]-OBn; configuration not given here), the growth inhibition in experiment [1] is 12.4%; in experiment [2], 12.2%; in experiment [3], 11.4%; in experiment [4] it was -10.9%; in experiment [5], -5.45%; in experiment [6], 15.9%.
In the case of `COC(=O)c1cc([N+](=O)[O-])c(Sc2ncnc3nc[nH]c23)c([N+](=O)[O-])c1`, the growth inhibition in experiment [1] is 53%; in experiment [2], 25.6%; in experiment [3], 24.4%; in experiment [4] it was 80% (active); in experiment [5], 26.9%; in experiment [6], 34.8%.
As to `ClCCCCCc1c2nc(c(CCCCCCl)c3ccc([nH]3)c(CCCCCCl)c3ccc([nH]3)c(CCCCCCl)c3nc1C=C3)C=C2`, the growth inhibition in experiment [1] was -14.2%; in experiment [2], -19.1%; in experiment [3] it was -20.6%; in experiment [4], 3.75%; in experiment [5], 4.9%; in experiment [6] it was -47.4%.
For the compound `CCOC(=O)c1cn(CC)c2cc3c(cc2c1=O)SCS3`, the growth inhibition is -37.3% in experiment [1]; -18.9% in experiment [2]; -16.6% in experiment [3]; 29.9% in experiment [4]; 19.4% in experiment [5]; 41% in experiment [6].
Regarding `COc1ccc(-c2nnc(Cl)o2)cc1`, the growth inhibition was -1.95% in experiment [1]; 14.8% in experiment [2]; -6.75% in experiment [3]; -25.9% in experiment [4]; -21.1% in experiment [5]; -0.5% in experiment [6].
With `CC1SC2(C(=O)Nc3ccccc32)N(c2ccc(O)cc2)C1=O` (stereo unspecified), the growth inhibition in experiment [1] was 6.25%; in experiment [2], -2.75%; in experiment [3], 9.45%; in experiment [4] it was 2%; in experiment [5], 7.9%; in experiment [6], 14.8%.
As to `N#C/C(=C\NC(=S)C(N)=S)C(=O)c1ccc2ccccc2c1`, the growth inhibition is 40.4% in experiment [1]; 30.3% in experiment [2]; 40.5% in experiment [3]; 33.5% in experiment [4]; 24.3% in experiment [5]; 50.9% in experiment [6].
`NC(=O)NCCCC1NC(=S)N(c2ccccc2)C1=O` (stereo unspecified): the growth inhibition in experiment [1] was -3.35%; in experiment [2], -4.35%; in experiment [3], -3.2%; in experiment [4], -2.95%; in experiment [5], 23.9%; in experiment [6], 34%.
Turning to `CN(N=O)C(=O)NC(C=O)C(O)C(O)C(O)CO` (stereo unspecified), the growth inhibition in experiment [1] is 5.25%; in experiment [2], -23.4%; in experiment [3], 28.4%; in experiment [4], 12.2%; in experiment [5] it was 0.4%; in experiment [6] it was 1.6%.
As to `O=C(O)c1ccncc1C(=O)O`, the growth inhibition in experiment [1] was -4.3%; in experiment [2], -9.3%; in experiment [3], -17.1%; in experiment [4], 0.25%; in experiment [5], -5.8%; in experiment [6], 3%.
On to `Cc1ccc(-n2nc3c(c(C#N)c2=O)-c2ccccc2C3=O)cc1`, for which the growth inhibition in experiment [1] was -27.6%; in experiment [2] it was -4.4%; in experiment [3], -31.8%; in experiment [4], -38.5%; in experiment [5], -2.7%; in experiment [6] it was -14.3%.
In the case of `O=S(=O)(O)c1ccccc1O`, the growth inhibition was -0.1% in experiment [1]; -3.35% in experiment [2]; -2.75% in experiment [3]; -44.4% in experiment [4]; -19.9% in experiment [5]; 1.95% in experiment [6].
For `Cc1cc(S(=O)(=O)O)c(NC(=O)C(=O)C2C=CCS2(=O)=O)cc1Cl` (stereo unspecified), the growth inhibition in experiment [1] is -5.2%; in experiment [2], -20.8%; in experiment [3], -8.65%; in experiment [4], 1.8%; in experiment [5], -8.15%; in experiment [6], -8.85%.
Turning to `COc1cc(Br)c2ncccc2c1`, the growth inhibition in experiment [1] was 1.75%; in experiment [2], -0.6%; in experiment [3], 3.85%; in experiment [4], 4.05%; in experiment [5], 2.2%; in experiment [6], -14.5%.
As to `O=C(Nc1cccc(Cl)c1Cl)Oc1cccc2ccccc12`, the growth inhibition was 21.4% in experiment [1]; 5.15% in experiment [2]; 12.4% in experiment [3]; 8.65% in experiment [4]; 24.5% in experiment [5]; 16.4% in experiment [6].
`CCCc1cc(=O)oc2c3c(c4c(c12)OC(C)(C)C=C4)O[C@H](C)[C@@H](C)C3O` (stereo partly specified): the growth inhibition in experiment [1] is -6.25%; in experiment [2], 9.3%; in experiment [3], -1.45%; in experiment [4], -1.5%; in experiment [5], 11.3%; in experiment [6], -3.4%.
For the compound `S=C(S)N1CCN(c2ccc(Cl)c(Cl)c2)CC1`, the growth inhibition in experiment [1] was 4%; in experiment [2] it was -1.65%; in experiment [3], 20.9%; in experiment [4], 2.95%; in experiment [5], 8.1%; in experiment [6], 57.6%.
On to `CC1CNC2C(C)C3C(CC4C5CCC6CC(N=Cc7ccccc7O)CCC6(C)C5CCC43C)OC2(O)C1` (stereo unspecified), for which the growth inhibition in experiment [1] is 25.8%; in experiment [2], -6.2%; in experiment [3] it was -4.3%; in experiment [4], -3.95%; in experiment [5] it was 0.3%; in experiment [6], 0.55%.
